Results as given in PubChem BioAssay (NCI).
Compounds without any hit were thinned out: in the full panel of roughly 83,000, 20% have a hit.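 Values shown are percent growth following 48 h exposure of cells in 96-well plates to a single concentration of compound; below 10 was considered active.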 The source made the active and inactive calls.

What was measured:
Test in all cases: NCI-60 one-dose screen, 48 h (100 = growth as untreated, 0 = no growth, -100 = all killed)
Settings in all cases: 10 µM unless noted
[1] = tested on: DU-145 prostate
[2] = tested on: K-562 leukemia
[3] = tested on: MALME-3M melanoma
[4] = tested on: MDA-MB-231 breast
[5] = tested on: RXF 393 renal
[6] = tested on: SF-268 CNS
[7] = tested on: SF-295 CNS
[8] = tested on: SF-539 CNS
[9] = tested on: UACC-257 melanoma
[10] = tested on: M14 melanoma
[11] = tested on: HCT-15 colon
[12] = tested on: HT29 colon
[13] = tested on: SNB-75 CNS
[14] = tested on: SNB-19 CNS
[15] = tested on: U251 CNS
[16] = tested on: PC-3 prostate
[17] = tested on: SK-MEL-5 melanoma
[18] = tested on: UACC-62 melanoma
[19] = tested on: LOX IMVI melanoma
[20] = tested on: SK-MEL-28 melanoma

Measured: growth

C[C@]12CCc3sc(-c4cccc(F)c4)nc3C1=CC[C@@H]1[C@@H]2CC[C@]2(C)C(=O)CC[C@@H]12
inactive: [1] 22.9% | [3] 37.6% | [4] 62% | [6] 52.4% | [9] 77.4% | [10] 57.4% | [13] 44.6% | [14] 60% | [15] 18.8% | [16] 35% | [17] 61.5% | [18] 34.9% | [20] 48%
active: [2] 7.01% | [5] -22.5% | [7] -18.9% | [8] -33.4% | [11] -38.2% | [12] 5.21% | [19] 1.34%

Cc1c(O)c(CN(CCCl)CCCl)cc(CN(CCCl)CCCl)c1O
inactive: [1] 107% | [2] 103% | [3] 93.1% | [4] 93.5% | [5] 97.6% | [6] 88.4% | [7] 93.9% | [8] 82.5% | [9] 92.8% | [10] 92.4% | [11] 82.7% | [12] 70.8% | [13] 78.9% | [14] 99.7% | [15] 81.6% | [16] 65.8% | [17] 91.7% | [18] 89.1% | [19] 77.4% | [20] 102%

CCCCCCCCOC(=O)CCN1CC1
inactive: [1] 98.5% | [2] 119% | [3] 110% | [4] 114% | [5] 107% | [6] 95.9% | [7] 120% | [8] 99.4% | [9] 103% | [10] 107% | [11] 101% | [12] 111% | [13] 110% | [14] 112% | [15] 95.6% | [16] 104% | [17] 105% | [18] 109% | [19] 96.9% | [20] 113%

COC(=O)[C@@H](C)C[C@H](Cc1ccccc1)NC(=O)c1nc([C@@H](C[C@H](C(C)C)N(C)C(=O)[C@@H](NC(=O)[C@H]2C[C@H](O)CCN2C)C(C)C)OC(C)=O)sc1C(C)C
inactive: [3] 28.4% | [5] 18.9% | [6] 13.8% | [9] 66.1% | [14] 16.5% | [16] 21.5% | [18] 31.3% | [20] 44.8%
active: [1] -4.78% | [2] 5.9% | [4] 3.71% | [7] -16.8% | [8] -36.9% | [10] -22.4% | [11] 2.8% | [12] -15.3% | [13] -9.05% | [15] 7.85% | [17] -24% | [19] 8.19%

COC(=O)[C@H](Cc1ccccc1)NNC(=O)c1csc([C@@H](C[C@H](C(C)C)N(C)C(=O)[C@@H](NC(=O)[C@H]2CCCCN2C)C2CC2)OC(C)=O)n1
inactive: [3] 71% | [5] 76.4% | [6] 22.5% | [9] 58% | [11] 13.9% | [13] 49.2% | [14] 65.2% | [16] 13.9% | [18] 33.7% | [19] 13.6% | [20] 48.3%
active: [1] 6.55% | [2] 1.75% | [4] 3.27% | [7] -5.26% | [8] -15.4% | [10] 2.43% | [12] 4.57% | [15] 4.68% | [17] -42.3%

N/C(=N\N=C\c1ccc(-c2ccccc2)cc1)N[N+](=O)[O-]
inactive: [1] 33.4% | [2] 14.9% | [3] 43.7% | [4] 66.5% | [6] 49.1% | [9] 65.3% | [10] 25.8% | [11] 31.6% | [12] 14% | [14] 55.3% | [15] 31.1% | [16] 29.8% | [17] 19.8% | [18] 49.4% | [19] 41.9% | [20] 54%
active: [5] -4.68% | [7] 7.55% | [8] 9.43% | [13] -1.49%

COc1cc(/C=C\c2cc(OC)c(OC)c(OC)c2)cc(NS(=O)(=O)c2cccc(Cl)c2)c1OC
inactive: [2] 11.2% | [3] 112% | [4] 27% | [5] 37.8% | [7] 13.8% | [9] 57.3% | [11] 10.9% | [12] 15.3% | [13] 64.5% | [14] 41.2% | [15] 11.1% | [16] 35.1% | [18] 36.1% | [19] 20% | [20] 64%
active: [1] -31.6% | [6] -2.74% | [8] -0.958% | [10] 9.89% | [17] -29.4%

CC[C@H](NC(=O)[C@H]1CCCCN1C)C(=O)N(C)[C@H](C[C@@H](OC(C)=O)c1nc(C(=O)N[C@@H](Cc2ccccc2)C[C@H](C)C(=O)O)cs1)C(C)C
active: [1] 0.513% | [2] 6.94% | [4] 9.34% | [7] 0.548% | [8] -12.1% | [10] -10.4% | [11] 6.42% | [12] 2.74% | [17] -40.3%
inactive: [3] 76% | [5] 43.2% | [6] 30.2% | [9] 52.9% | [13] 24.9% | [14] 17.6% | [15] 14.9% | [16] 22.9% | [18] 27.1% | [19] 13.2% | [20] 73.7%

COC(=O)[C@@H](C)C[C@H](Cc1ccccc1)NC(=O)c1csc([C@@H](C[C@H](C(C)C)N(C)C(=O)[C@@H](NC(=O)[C@H]2CCCCN2C)C(C)C)OC(C)=O)n1
active: [2] 1.46% | [4] 1.38% | [7] -2.48% | [8] -23% | [10] -32.1% | [12] 5.25% | [13] 5.98% | [15] -1.97% | [16] 7.77% | [17] -50.2%
inactive: [1] 10.3% | [3] 51.5% | [5] 75.3% | [6] 17.1% | [9] 41.7% | [11] 15% | [14] 65.6% | [18] 41.7% | [19] 14.2% | [20] 39.2%

O=C(CCCCCCC(=O)Nc1ccc(N(CCCl)CCCl)cc1)NO
active: [5] -4.05% | [13] 6.28% | [17] -56.6% | [19] -19.9%
inactive: [1] 29% | [2] 32.6% | [3] 19.2% | [4] 85.8% | [6] 11.6% | [7] 32.7% | [8] 31.1% | [9] 18.6% | [10] 42.5% | [11] 72% | [12] 30.5% | [14] 45% | [15] 17.9% | [16] 54.6% | [18] 14.5% | [20] 35.3%

COC(=O)[C@@H](C)C[C@H](Cc1ccccc1)NC(=O)c1csc([C@@H](C[C@H](C(C)C)N(C)C(=O)C2(NC(=O)[C@H]3CCCCN3C)CC2)OC(C)=O)n1
inactive: [3] 73.3% | [4] 13.4% | [5] 77.5% | [6] 17.5% | [9] 56% | [11] 20.5% | [13] 26.5% | [14] 68.2% | [16] 12.3% | [18] 41.1% | [20] 58.7%
active: [1] 7.25% | [2] 3.8% | [7] 4.29% | [8] -10.4% | [10] 0.0884% | [12] 9.71% | [15] 4.91% | [17] -40.2% | [19] 3.04%

O=[N+]([O-])CC(c1ccccc1Cl)c1c(-c2ccccc2)[nH]c2ccccc12 (stereo not given)
active: [12] 8.38% | [13] 6.44%
inactive: [1] 43.7% | [2] 12.4% | [3] 42.1% | [4] 46.2% | [5] 27.8% | [6] 50.1% | [7] 24.3% | [8] 27.2% | [9] 48.9% | [10] 21.3% | [11] 22.8% | [14] 45.4% | [15] 34.8% | [16] 31.6% | [17] 28.4% | [18] 30.7% | [19] 33.4% | [20] 61.4%

O=C1Nc2ccccc2C2c3cccn3-c3ccccc3CN12 (stereo not given)
inactive: [1] 84.8% | [2] 12.4% | [3] 52% | [4] 39.2% | [5] 59.8% | [6] 75.1% | [7] 59.8% | [8] 55.1% | [9] 57.3% | [10] 20.2% | [11] 38% | [12] 11.3% | [13] 21.1% | [14] 73.4% | [15] 14.7% | [16] 48.6% | [17] 43.1% | [18] 35% | [19] 63% | [20] 66.6%

OCCNC(Cc1ccccc1)c1ccc2c(c1)OCO2 (stereo not given)
inactive: [1] 101% | [2] 84.1% | [3] 90.8% | [4] 98.7% | [5] 109% | [6] 97.9% | [7] 90% | [8] 104% | [9] 90.1% | [10] 88.5% | [11] 100% | [12] 73% | [13] 108% | [14] 106% | [15] 92.9% | [16] 73.1% | [17] 101% | [18] 92.4% | [19] 93.5% | [20] 109%

C[Se]C(=O)c1ccccc1OC(C)=O
active: [13] -42.4%
inactive: [1] 76.9% | [2] 74.8% | [3] 68.7% | [4] 68.3% | [5] 11.7% | [6] 18.3% | [7] 48.6% | [8] 50.3% | [9] 49.1% | [10] 20.8% | [11] 81% | [12] 11.1% | [14] 46.6% | [15] 46% | [16] 70% | [17] 79.3% | [18] 58.2% | [19] 45.3% | [20] 46.1%
